Compound activity as filed in PubChem.
KKLEB cytotox – reduces viability of KKLEB cystic fibrosis airway cells. KKLEB CF airway cells viability, ATPlite luminescence, overnight; hits give low values; cells stimulated with P. aeruginosa culture filtrate. activity change (cytotoxicity), % at 5 µM. 0.36% of 360,000 active. AID 602141;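 active means corrected activity change at or below -50% at 5 µM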
HSP90 refold inh – inhibitors of HSP90 luciferase refolding in rabbit reticulocyte lysate | luciferase refolding luminescence, 3 h | inhibition, % at 5.6 µM | 0.91% of 290,000 active | AID 1789;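 active means inhibition above the screen-wide mean plus 3 SD, computed separately per campaign, cut at about 16% in these data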;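 further: 0% = DMSO wells and 100% = 60 µM geldanamycin wells; inhibitors lower the luminescence because luciferase stays unfolded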
Mdm2 MdmX PPI – inhibitors of human Mdm2/MdmX interaction; O15151+Q00987; SaOS-2 split-luciferase Mdm2/MdmX complementation, luminescence; inhibition, % at 8 µM; 3% of 330,000 active;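 active means inhibition of at least 50% at 8 µM in the primary screen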
Target sequence (O15151 whole entry, looked up): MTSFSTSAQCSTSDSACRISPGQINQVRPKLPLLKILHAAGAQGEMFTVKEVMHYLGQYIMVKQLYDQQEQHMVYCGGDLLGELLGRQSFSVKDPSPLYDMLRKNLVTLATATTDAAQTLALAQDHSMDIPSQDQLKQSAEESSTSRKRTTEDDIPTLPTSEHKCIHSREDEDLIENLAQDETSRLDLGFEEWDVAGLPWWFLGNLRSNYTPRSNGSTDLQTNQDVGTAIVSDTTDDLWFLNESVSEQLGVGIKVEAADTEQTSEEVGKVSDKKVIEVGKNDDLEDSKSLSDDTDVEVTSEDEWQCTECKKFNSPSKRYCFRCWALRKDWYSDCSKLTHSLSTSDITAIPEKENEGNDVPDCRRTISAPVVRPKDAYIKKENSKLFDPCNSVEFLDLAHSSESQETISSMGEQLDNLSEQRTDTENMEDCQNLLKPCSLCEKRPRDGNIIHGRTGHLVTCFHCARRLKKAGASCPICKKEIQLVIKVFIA
Target sequence (Q00987 whole entry, looked up): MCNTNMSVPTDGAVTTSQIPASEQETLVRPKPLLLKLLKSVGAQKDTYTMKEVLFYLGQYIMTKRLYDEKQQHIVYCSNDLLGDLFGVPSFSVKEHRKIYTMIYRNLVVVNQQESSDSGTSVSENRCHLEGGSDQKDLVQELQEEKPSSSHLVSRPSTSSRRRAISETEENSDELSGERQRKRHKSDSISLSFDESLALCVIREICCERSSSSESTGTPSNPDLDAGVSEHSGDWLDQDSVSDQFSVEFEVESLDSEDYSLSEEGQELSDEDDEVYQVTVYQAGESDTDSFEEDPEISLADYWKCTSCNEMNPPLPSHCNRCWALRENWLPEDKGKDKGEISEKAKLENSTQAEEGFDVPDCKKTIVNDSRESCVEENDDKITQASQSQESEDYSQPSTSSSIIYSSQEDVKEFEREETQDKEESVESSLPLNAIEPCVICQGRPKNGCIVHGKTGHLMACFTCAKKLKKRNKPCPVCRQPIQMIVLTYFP
Peg3 prom inh – inhibitors of Peg3 promoter; HeLa PEG-Prom luciferase reporter, luminescence, overnight; inhibition, % at 20 µM; 1.7% of 360,000 active;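 active means inhibition of at least 50% at 20 µM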
CF NFkB inh – cystic fibrosis NF-kB activation inhibition; KKLEB NF-kB-GFP reporter, PAF-induced, GFP fluorescence overnight; inhibition, % at 5 µM; 0.86% of 360,000 active; AID 588850;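 active means at least 50% inhibition at 5 µM, scaled per plate between neutral and stimulator controls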;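 further: PAF is a Pseudomonas aeruginosa culture filtrate used as stimulus; plate controls were PAF-stimulated DMSO wells for no effect and unstimulated DMSO wells for full effect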
LGR2 antag – Drosophila LGR2 receptor signaling inhibition. HEK293 LGR2, CRE-luciferase, bursicon-stimulated, 4 h. inhibition, % at 9.99 µM. 0.35% of 380,000 active. AID 720647;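 active means drop in luminescence signal, shown as inhibition above about 50% in the replicate tests, limit read from the data, passing the limit was not always enough; inconclusive means probably only some replicates passing the limit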;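 further: agonist challenge used bursicon conditioned medium at about half maximal strength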
* = called active by the depositor; ? = inconclusive; / = not tested or not shown. An excerpt weighted towards active compounds, which were near 3.6% of everything screened.

SMILES	KKLEB cytotox	HSP90 refold inh	Mdm2 MdmX PPI	Peg3 prom inh	CF NFkB inh	LGR2 antag
Cc1ccc(/C=C/C(=O)N2CC(C)CC(C)C2)o1 (configuration not stated)	6	1	-13	76*	11	/
COc1ccc(/C=C2\C(=O)N(c3c(Cl)cc(Cl)cc3Cl)N=C2NC(=O)c2cccc([N+](=O)[O-])c2)cc1	-1	-4	/	77*	-15	/
COc1cc(/C=N/NC(=S)Nc2cccc(C(=O)O)c2)ccc1O	-6	9	43	12	-3	91*
COc1ccc(C(=O)Nc2ccc3c(c2)C(=O)N(C)C[C@H](OC)[C@@H](C)CN(C)[C@H](C)CO3)cc1	/	/	/	/	/	4
CC(C)NC(=O)N(C)C[C@@H]1Oc2cc(C#CC3CC3)ccc2S(=O)(=O)N([C@@H](C)CO)C[C@H]1C	/	/	/	/	/	7
CCc1ccc(NC(=O)NCC2CCN(Cc3cccc(Cl)c3)CC2)cc1	-2	9	29	35	5	2
COc1ccc2c3c(n(C)c2c1)[C@@H](CO)N(Cc1ccncc1)CC31CCN(C(=O)NC(C)C)CC1	/	/	/	/	/	15
N#C/C(=C(/O)c1ccc(Br)s1)c1nc2ccccc2[nH]1	2	-3	31	16	21	-36
COc1cc(/C=C2\COC/C(=C\c3cc(OC)c(OC)c(OC)c3)C2=O)cc(OC)c1OC	-67*	4	/	105*	93*	/
Clc1ccc2c(N/N=C/c3cccnc3)ccnc2c1	5	3	5	18	-168	-23
O=C(Nc1cccc(S(=O)(=O)N2CCCCC2)c1)c1ccc([N+](=O)[O-])o1	-14	-1	30	53*	88*	0
O=[N+]([O-])c1ccc(/C=N/Nc2ccc3ccccc3c2)o1	-6	-4	2	-150	-17	-71
O=C(CCS(=O)(=O)c1ccccc1)Nc1nc2cc3c(cc2s1)OCO3	1	1	25	-40	-2	-14
CC1=CC(C)(C)Nc2ccc(OC(=O)c3cccnc3)cc21	-9	13	22	57*	38	0
CCOC(=O)c1c(C)c(C(=O)Nc2cc(OC)ccc2OC)c(C)n1CC	-15	-3	/	57*	13	/
COc1ccccc1C(=O)Nc1ccc2c(c1)OC[C@@H](C)NC[C@@H](C)[C@@H](OC)CN(C)C2=O	/	/	/	/	/	2
Cc1[nH]c2ccccc2c1C(=O)CSc1ccccc1	0	-6	-29	-126	-4	-37
C[C@H]1CN([C@@H](C)CO)C(=O)Cc2cc(NC(=O)CCCCCC(=O)Nc3ccccc3N)ccc2O[C@@H]1CN(C)C(=O)Nc1cccc2ccccc12	/	/	/	/	/	2
c1ccc(CCNCCCOc2cccc3ccccc23)cc1	6	-2	18	50*	22	6
COc1ccc(-c2ccc(NC(=O)c3ccco3)cc2)nn1	-35	/	7	18	23	66*
Cc1noc(C)c1S(=O)(=O)Nc1ccc2c(c1)C(=O)N([C@@H](C)CO)C[C@@H](C)[C@@H](CN(C)S(=O)(=O)c1ccc(F)cc1)OCCCC[C@H](C)O2	/	/	/	/	/	18
COc1cccc(S(=O)(=O)N(C)C[C@H]2Oc3ncc(-c4cccc(C(=O)N(C)C)c4)cc3C(=O)N([C@@H](C)CO)C[C@H]2C)c1	/	/	/	/	/	-11
CCOc1ccc(C(=O)N/N=C/c2ccc(-c3ccc(S(=O)(=O)Nc4ncccn4)cc3)o2)cc1	10	0	1	0	6	-17
C[C@H](CO)N1C[C@H](C)[C@H](CN(C)C(=O)Nc2ccc(C(F)(F)F)cc2)OCCCC[C@H](C)Oc2ccc(NC(=O)NC3CCCCC3)cc2C1=O	/	/	/	/	/	55*
O=C(N/N=C/c1cc(Cl)ccc1O)c1ccc(Br)cc1	-31	1	/	45	57*	15
SMILES	KKLEB cytotox	HSP90 refold inh	Mdm2 MdmX PPI	Peg3 prom inh	CF NFkB inh	LGR2 antag
C(=NN=C(NN=Cc1cccs1)NN=Cc1cccs1)c1cccs1	1	/	/	78*	-21	-78
COc1ccccc1-c1ccc2c(c1)O[C@@H](CN(C)S(=O)(=O)c1ccc(F)cc1)[C@@H](C)CN([C@@H](C)CO)S2(=O)=O	/	/	/	/	/	-4
COc1ccccc1-c1cc(SC)c(C#N)c(=O)o1	-45	-2	49	82*	27	34
CCCCSc1nc(SCC(=O)NCc2ccco2)c2c3c(sc2n1)COC(C)(CC)C3 (configuration not stated)	-13	-1	7	77*	-16	/
Cn1nc(C(=O)Nc2ccc(Cl)c(S(=O)(=O)N3CCOCC3)c2)c2ccccc2c1=O	-12	/	13	53*	20	0
C[C@@H]1C[C@H]2[C@@H]3CCC4=CC(=O)C=C[C@]4(C)[C@@]3(F)[C@@H](O)C[C@]2(C)[C@H]1C(=O)CO	10	-3	18	-6	72*	7
C=CC[C@H](CC(=O)N[C@H](CO)Cc1ccccc1)C(=O)N[C@@H](COC(=O)[C@@H](CC=C)CC(=O)OC(C)(C)C)Cc1c[nH]c2ccccc12	9	/	28	63*	2	23
C[C@H]1CN([C@@H](C)CO)C(=O)c2cccc(NC(=O)Nc3ccc(F)cc3)c2O[C@@H]1CN(C)C(=O)Nc1ccc(F)cc1	/	/	/	/	/	-12
c1ccc2cc(CCO[C@H]3CCCCO3)ncc2c1	-1	/	2	-96	8	55*
COc1ccc(S(=O)(=O)Nc2cccc3c2O[C@H](CN(C)C(=O)Nc2ccc(F)cc2)[C@@H](C)CN([C@@H](C)CO)C3=O)cc1	/	/	/	/	/	16
O=C(NC1CCCCC1)C(c1ccc(F)cc1)N(Cc1cccs1)C(=O)CN1C(=O)c2ccccc2S1(=O)=O (configuration not stated)	-75*	-4	-20	32	59*	1
CO[C@@H]1CN(C)C(=O)c2ccc(NC(=O)C3CC3)cc2OC[C@@H](C)N(C(=O)c2ccncc2)C[C@H]1C	/	/	/	/	/	8
COc1ccccc1N(C(C)=O)C1=C(Cl)C(=O)c2ccccc2C1=O	-44	/	/	100*	51*	?
CO[C@H]1CC[C@H]2CCN(C)C(=O)[C@H](C)[C@@H](OC)CN(C)C(=O)c3cccc(C#N)c3OC[C@@H]1O2	/	/	/	/	/	5
CCCCNc1c(-c2ccc(SC(C)CC)c(OC)c2)nc2ccc(Cl)cn12 (configuration not stated)	-6	/	23	-61	26	-13
CCOC(=O)C(=Cc1ccc(Br)cc1)C(=O)OCC	-31	6	/	23	52*	19
O=C(Nc1ccc([N+](=O)[O-])cc1)C(c1ccccc1)c1ccccc1	3	/	/	52*	2	-6
Cc1ccc(S(=O)(=O)N(C(=O)c2ccncc2)c2ccc(OC(=O)c3ccncc3)c3ccccc23)c(C)c1	-4	0	32	51*	21	/
CCN1CCN(C(=O)c2ccc(-c3nc4ccccc4s3)s2)CC1	-14	2	-138	-241	8	-31
